Consider five molecules from PubChem BioAssay.

The source made the active and inactive calls.

A short description of test [1]: small molecules captured by biotinylated probe aFSTL3 – biochemical, small-molecule microarray, fluorescence 635/667, stem cell growth factor project, primary screen (AID 1064).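 Note: measures binding of the biotinylated anti-FSTL3 antibody to printed compounds.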 As to conditions: higher = more signal.
The nature of test [2]: binders from COS7 lysate, DM2A8 probe, primary screen, torsin A project, cell lysate, small-molecule microarray, fluorescence 635/667 (AID 1065). As to conditions: higher = more signal, COS7 lysate expressing mutant human TOR1A.
A short description of test [3]: small molecules captured by biotinylated probe aFGF2 – biochemical, small-molecule microarray, fluorescence 635/667, stem cell growth factor project, primary screen (AID 1067).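 Note: measures binding of biotinylated aFGF2 protein to printed compounds on slides; z-score merges feature fluorescence and signal-to-noise across triplicate slides.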 The conditions noted are these: higher = more signal.
Test [4] is described as follows: small molecules captured by biotinylated probe aFGF10 – biochemical, small-molecule microarray, fluorescence 635/667, stem cell growth factor project, primary screen (AID 1071).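 Note: score merges 667 nm spot intensity and signal to noise from triplicate slides.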 The conditions noted are these: higher = more signal.
In test [5] the target is Neurogenic locus notch homolog protein 2 (Homo sapiens) (UniProt Q04721). The test can be described thus: small molecules binding Notch2 protein – biochemical, small-molecule microarray, 635 nm fluorescence, stem cell growth factors, primary screen (AID 1073). The conditions noted are these: higher = more signal.
Test [6] concerns the target Pro-neuregulin-1, membrane-bound isoform (Homo sapiens) (UniProt Q02297). The test can be described thus: small molecules binding neuregulin-1 protein – biochemical, small-molecule microarray, fluorescence 635/667, psychiatric disease protein project, primary screen (AID 1075).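 Note: score combines 667 nm spot fluorescence with signal to noise.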 As to conditions: NRG1 binding, 635 nm fluorescence, higher = more signal.
Test [7] deals with Neuregulin-1 EGF-like domain. The test can be described thus: small molecules binding NRG1 EGF domain – biochemical, small-molecule microarray, 635 nm fluorescence, primary screen (AID 1081).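 Note: binding of the protein to compounds printed on small-molecule microarray slides.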 As to conditions: higher = more signal.
The nature of test [8]: FRG1 expression reporter modulators in myotubes – cell-based, C2C12 myotubes, firefly/Renilla luciferase, luminescence, FRG1 inhibition for FSHD, primary screen (AID 1084). The conditions noted are these: FRG1 promoter luciferase, higher = more signal, called active from +8 up or from −8 down.
Test [9] in a line: small molecules captured by biotinylated probe aFST – biochemical, small-molecule microarray, fluorescence 635/667, stem cell growth factor project, primary screen (AID 1086).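 Note: score merges 667 nm fluorescence with signal-to-noise of each printed compound spot.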 The conditions noted are these: higher = more signal.
A short description of test [10]: binders of probe aHhip on microarray, primary screen, stem cell growth factor project, biochemical, small-molecule microarray, fluorescence 635/667 (AID 1087).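 Note: score merges spot fluorescence at 667nm with spot signal to noise ratio.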 As to conditions: higher = more signal.
Test [11] deals with PRMT1 (protein arginine N-methyltransferase 1). Briefly: small molecules binding arginine methyltransferase PRMT1 – biochemical, small-molecule microarray, 635 nm fluorescence, primary screen (AID 1088).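 Note: binding of Prmt1 protein to compounds spotted on small-molecule microarray slides.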 As to conditions: higher = more signal.
Test [12] in a line: growth effects on S. cerevisiae YJM789 – YJM789 clinical isolate, OD600, 24 h, basal, primary screen (AID 1089).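 Note: growth of clinical yeast isolate S. cerevisiae YJM 789 seeded 1000 cells per well; test concentration not given here.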 As to conditions: higher = more signal, called active from +8 up or from −8 down.
A short description of test [13]: S. pombe growth modifiers, basal conditions – strain 972, OD600, 24 h, no modulator, primary screen (AID 1090).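 Note: basal condition with compound alone and no growth modifier present; test concentration not given here.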 As to conditions: S. pombe 972 growth, higher = more signal, called active from +8 up or from −8 down.
A short description of test [14]: budding yeast growth modifiers under rapamycin – strain BY4716, OD600, 96 h, primary screen (AID 1091). Note: test concentration not given here. The conditions noted are these: S. cerevisiae BY4716 + rapamycin, higher = more signal, called active from +8 up or from −8 down.
Test [15] has as its target Torsin-1A-interacting protein 2 (Homo sapiens) (UniProt Q8NFQ8). Briefly: small molecules binding lysate-expressed LULL1 – cell lysate, human LULL1 lysate, 635/667 nm fluorescence, primary screen (AID 1092).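 Note: probe is lysate of COS7 cells overexpressing human LULL1; score merges per-feature 667 nm fluorescence with signal-to-noise.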 The conditions noted are these: small-molecule microarray, hLULL1 lysate binding, 635 nm fluorescence; higher = more signal.
Test [16] in a line: optical density change of DRC41 E. coli – strain DRC41, OD650, 24 h, E. coli filamentation project, primary screen (AID 1093).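 Note: MC1000 strain lacking acrAB efflux and sulA so SOS filamentation is blocked; test concentration not given here.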 As to conditions: E. coli DRC41 growth, higher = more signal, called active from +8 up or from −8 down.
Test [17] can be described thus: probe aLefty2 binding to arrayed compounds – biochemical, biotinylated probe, 635/667 nm fluorescence, primary screen (AID 1094).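 Note: score merges spot fluorescence near 667 nm with spot signal-to-noise ratio.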 The conditions noted are these: small-molecule microarray, higher = more signal.
For test [18], the system named is Noggin (protein binding on small-molecule microarray). The test can be described thus: small molecules binding Noggin protein – biochemical, 635/667 nm fluorescence, primary screen (AID 1095).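 Note: score merges 667 nm feature fluorescence with signal to noise over triplicate slides.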 The conditions noted are these: 635 nm fluorescence, higher = more signal.
Test [19] addresses Neurogenic locus notch homolog protein 3 (Homo sapiens) (UniProt Q9UM47). Briefly: small molecules binding NOTCH3 protein – biochemical, 635/667 nm fluorescence, primary screen (AID 1096). As to conditions: small-molecule microarray, 635 nm fluorescence, higher = more signal.
The nature of test [20]: probe aEGFR binding to arrayed compounds – biochemical, biotinylated probe, 635/667 nm fluorescence, primary screen (AID 1097).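 Note: probe is a biotinylated anti-EGFR antibody binding compounds printed on slides; score combines fluorescence near 667 nm and signal to noise of each spot.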 As to conditions: small-molecule microarray, higher = more signal.

Sequence of Torsin-1A-interacting protein 2 (Homo sapiens) (Q8NFQ8 whole entry, looked up): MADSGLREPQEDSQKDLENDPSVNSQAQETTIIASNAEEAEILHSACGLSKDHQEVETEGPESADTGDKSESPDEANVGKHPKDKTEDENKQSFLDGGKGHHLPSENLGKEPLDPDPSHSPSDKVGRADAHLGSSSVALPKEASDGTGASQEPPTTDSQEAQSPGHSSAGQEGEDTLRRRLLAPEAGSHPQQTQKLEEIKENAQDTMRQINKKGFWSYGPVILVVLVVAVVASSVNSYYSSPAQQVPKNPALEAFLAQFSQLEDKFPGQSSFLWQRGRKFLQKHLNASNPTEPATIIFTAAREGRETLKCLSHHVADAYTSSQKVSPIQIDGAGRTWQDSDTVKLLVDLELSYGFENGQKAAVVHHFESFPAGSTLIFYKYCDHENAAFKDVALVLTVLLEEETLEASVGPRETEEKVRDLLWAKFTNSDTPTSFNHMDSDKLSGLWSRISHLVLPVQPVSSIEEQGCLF
Sequence of Neurogenic locus notch homolog protein 3 (Homo sapiens) (Q9UM47 whole entry, looked up): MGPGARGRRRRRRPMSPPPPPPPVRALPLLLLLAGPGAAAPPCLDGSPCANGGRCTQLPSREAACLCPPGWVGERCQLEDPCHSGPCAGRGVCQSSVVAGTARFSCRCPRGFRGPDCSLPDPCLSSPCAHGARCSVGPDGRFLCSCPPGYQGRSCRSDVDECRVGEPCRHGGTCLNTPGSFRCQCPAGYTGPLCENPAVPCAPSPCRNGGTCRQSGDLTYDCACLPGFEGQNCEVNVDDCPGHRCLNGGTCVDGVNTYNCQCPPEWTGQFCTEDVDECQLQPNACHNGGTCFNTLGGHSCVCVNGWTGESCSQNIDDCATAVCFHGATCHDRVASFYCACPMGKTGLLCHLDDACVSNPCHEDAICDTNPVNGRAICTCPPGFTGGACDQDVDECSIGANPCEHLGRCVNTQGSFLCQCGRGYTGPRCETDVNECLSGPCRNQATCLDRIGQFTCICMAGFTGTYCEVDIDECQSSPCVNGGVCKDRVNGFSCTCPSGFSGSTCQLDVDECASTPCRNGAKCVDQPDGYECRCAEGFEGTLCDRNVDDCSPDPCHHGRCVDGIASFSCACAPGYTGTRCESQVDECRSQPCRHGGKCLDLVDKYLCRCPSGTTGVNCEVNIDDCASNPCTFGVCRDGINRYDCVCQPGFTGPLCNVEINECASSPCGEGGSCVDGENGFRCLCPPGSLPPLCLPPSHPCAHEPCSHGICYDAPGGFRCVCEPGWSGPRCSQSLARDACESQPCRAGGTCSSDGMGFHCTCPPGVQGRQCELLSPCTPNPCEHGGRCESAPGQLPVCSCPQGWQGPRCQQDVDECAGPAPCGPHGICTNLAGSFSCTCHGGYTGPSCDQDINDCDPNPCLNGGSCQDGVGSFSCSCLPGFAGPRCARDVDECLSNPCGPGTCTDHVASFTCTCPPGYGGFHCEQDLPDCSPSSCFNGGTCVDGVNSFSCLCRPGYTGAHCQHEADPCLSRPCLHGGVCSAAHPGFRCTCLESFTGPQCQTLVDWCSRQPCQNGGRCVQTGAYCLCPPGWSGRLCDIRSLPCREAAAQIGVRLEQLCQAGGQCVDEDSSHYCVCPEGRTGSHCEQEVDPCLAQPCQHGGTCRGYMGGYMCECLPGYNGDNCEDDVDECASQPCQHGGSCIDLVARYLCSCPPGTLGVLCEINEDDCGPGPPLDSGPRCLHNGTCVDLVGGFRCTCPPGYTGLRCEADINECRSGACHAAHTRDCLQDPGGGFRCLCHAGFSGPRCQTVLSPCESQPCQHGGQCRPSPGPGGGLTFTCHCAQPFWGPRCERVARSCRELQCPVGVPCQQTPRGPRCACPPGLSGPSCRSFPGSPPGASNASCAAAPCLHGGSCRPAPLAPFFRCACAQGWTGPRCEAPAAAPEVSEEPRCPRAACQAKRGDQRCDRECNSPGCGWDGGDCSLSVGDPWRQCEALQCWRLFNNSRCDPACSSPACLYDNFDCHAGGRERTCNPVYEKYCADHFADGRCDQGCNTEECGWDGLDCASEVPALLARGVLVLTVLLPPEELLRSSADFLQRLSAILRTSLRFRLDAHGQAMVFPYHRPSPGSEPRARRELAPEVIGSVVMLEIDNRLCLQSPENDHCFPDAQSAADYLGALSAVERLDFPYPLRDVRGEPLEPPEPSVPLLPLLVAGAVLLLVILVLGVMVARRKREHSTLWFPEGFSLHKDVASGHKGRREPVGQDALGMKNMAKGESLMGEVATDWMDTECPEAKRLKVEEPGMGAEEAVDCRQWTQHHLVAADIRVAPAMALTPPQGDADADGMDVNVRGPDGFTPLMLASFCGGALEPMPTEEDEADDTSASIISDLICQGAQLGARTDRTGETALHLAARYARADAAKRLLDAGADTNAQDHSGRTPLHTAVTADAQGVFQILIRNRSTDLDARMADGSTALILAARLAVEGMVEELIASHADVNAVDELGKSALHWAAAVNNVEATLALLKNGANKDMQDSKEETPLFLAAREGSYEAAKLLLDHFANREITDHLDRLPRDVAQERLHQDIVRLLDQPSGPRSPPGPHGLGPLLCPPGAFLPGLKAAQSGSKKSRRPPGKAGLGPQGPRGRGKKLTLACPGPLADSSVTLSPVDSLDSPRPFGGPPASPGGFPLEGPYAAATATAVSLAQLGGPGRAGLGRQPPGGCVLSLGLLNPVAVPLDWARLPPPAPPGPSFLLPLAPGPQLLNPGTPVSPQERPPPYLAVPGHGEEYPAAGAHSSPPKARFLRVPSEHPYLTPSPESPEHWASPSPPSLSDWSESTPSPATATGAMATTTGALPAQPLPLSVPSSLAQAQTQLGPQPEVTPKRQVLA
Sequence of Pro-neuregulin-1, membrane-bound isoform (Homo sapiens) (Q02297 whole entry, looked up, the tested form may be a part, canonical isoform): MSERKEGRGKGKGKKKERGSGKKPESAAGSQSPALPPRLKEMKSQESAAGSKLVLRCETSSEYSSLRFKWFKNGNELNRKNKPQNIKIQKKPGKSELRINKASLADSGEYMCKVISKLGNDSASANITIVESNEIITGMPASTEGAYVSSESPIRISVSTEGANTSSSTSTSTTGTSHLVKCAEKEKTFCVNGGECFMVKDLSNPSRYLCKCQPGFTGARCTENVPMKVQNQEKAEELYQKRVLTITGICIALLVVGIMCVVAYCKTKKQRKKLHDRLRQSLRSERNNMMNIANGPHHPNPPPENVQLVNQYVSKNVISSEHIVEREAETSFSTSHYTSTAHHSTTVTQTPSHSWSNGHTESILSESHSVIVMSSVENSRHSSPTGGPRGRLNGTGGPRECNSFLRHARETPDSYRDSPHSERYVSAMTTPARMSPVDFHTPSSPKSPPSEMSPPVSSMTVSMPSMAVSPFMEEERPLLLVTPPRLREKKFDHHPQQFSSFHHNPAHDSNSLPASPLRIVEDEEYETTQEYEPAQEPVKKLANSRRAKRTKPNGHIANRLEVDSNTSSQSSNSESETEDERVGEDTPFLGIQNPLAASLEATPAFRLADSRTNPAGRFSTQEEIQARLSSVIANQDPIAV

In the case of `C#CCN(CC=C(C)C)[C@H](CO)c1ccccc1`, the composite z-score in test [1] was -0.418; in test [2], 0.0737; in test [3] it was -0.164; in [4], -0.078; in [5] it was 0.204; in [6], -0.223. Also, the composite z-score in test [7] was -0.187; in [9], -0.0173; in test [10], -0.199; in test [11] it was 0.489; in test [15], 0.0196; in [17], -0.0518. Also, the composite z-score in test [18] was 0.223; in test [19] it was 0.109; in test [20], -0.0814. In addition, the z-score in test [8] is -0.154 (inactive); in test [12], -0.319 (inactive); in [13] it was -4.47 (inactive); in test [14], -1.92 (inactive); in [16], 0.333 (inactive).
With `C=C(COC)/C(=C/C[C@@H](OC(C)=O)c1ccc(CO)o1)c1cnc2ccccc2c1`, the composite z-score in [1] was -0.258; in test [2], 0.434; in [3], 0.0472; in test [4] it was 1.11; in test [5] it was 1.65; in test [6] it was 1.02. Besides, the composite z-score in [7] came to 1.04; in test [9], 0.408; in test [10], 0.364; in [11], 1.54; in test [15], 0.612; in [17], 0.0624. For the same molecule, the figures for the composite z-score in test [18], in [19] and in test [20] were 1.72, 1.04 and 0.0821, respectively. For the same molecule, the z-score in [8] was 0.527 (inactive); in [12] it was 1.17 (inactive); in test [13] it was -0.721 (inactive); in test [14], 0.951 (inactive); in test [16] it was 1.27 (inactive).
For `COC(=O)C=C(CC(O)c1cccc(Cl)c1)OC` (stereo not given), the composite z-score in test [1] was 1.55; in test [2], 0.172; in [3], 0.54; in [4], 0.0631; in test [5] it was -0.0372; in test [6], 1.76. Besides, the composite z-score in test [7] was 1.21; in [9], 1.65; in [10], -0.0879; in [11] it was 0.0922; in [15], 2.4; in test [17], 1.06. The composite z-score was -0.309 in [18], -0.547 in test [19] and 0.115 in test [20]. In addition, the z-score is -4.2 (inactive) in [8]; -4.19 (inactive) in test [12]; -10.8 (active) in test [13]; -1.02 (inactive) in test [14]; 0.0753 (inactive) in [16].
With `COc1cc2c(cc1O)C=[N+](Cc1cccc(OC(F)(F)F)c1)CC2`, the composite z-score in test [1] is -0.193; in test [2] it was 0.137; in test [3], -0.106; in test [4], -0.0214; in [5], 0.457; in test [6], 0.529. Also, the composite z-score is 0.544 in test [7]; -0.0596 in test [9]; -0.374 in [10]; 0.224 in [11]; 0.319 in test [15]; -0.103 in test [17]. For the same molecule, the composite z-score is -0.0304 in test [18], -0.0987 in test [19] and -0.171 in [20]. Also, the z-score in [8] is -0.886 (inactive); in test [12], -1.65 (inactive); in test [13], -3.24 (inactive); in test [14] it was -1.98 (inactive); in test [16] it was -1.31 (inactive).
Take `CN1C(=O)C2C=CC(C(O)C3CCCCC3)N(Nc3ccc([N+](=O)[O-])cc3[N+](=O)[O-])C2C1=O` (stereo not given): the composite z-score amounted to 0.0318 in test [1]; 0.548 in test [2]; 0.0331 in [3]; 0.752 in [4]; 1.6 in test [5]; 1.59 in test [6]. Further, the composite z-score in test [7] came to 1.32; in [9], 1.51; in test [10] it was 0.236; in test [11], 1.52; in test [15], 3.24; in test [17], 0.191. Further, the composite z-score was determined as 0.219 in test [18], 1.03 in test [19] and 0.0624 in [20]. The z-score was 0.358 (inactive) in test [8]; 0.492 (inactive) in test [12]; 1.19 (inactive) in [13]; 0.68 (inactive) in test [14]; -0.632 (inactive) in test [16].
